Records with an inconclusive call do not appear. Activity calls are given as the source filed them. Calls follow the shape of the dose curve; as a rule, active = well fitted cell-killing curve with a large enough effect in the repeat runs; inconclusive = weak or mixed curves, or effect the other way; inactive = no such curve, though single readings can be large or run the other way.

The source of these data is PubChem BioAssay (Tox21).
% is scaled to controls: 0 for no effect and ±100 for the full control effect.

A short description of the experiment: qHTS assay to identify small molecule antagonists of the progesterone receptor (PR) signaling pathway - cell viability counter screen (AID 1346798). Also: nearly all actives have a fitted effect of over 50% in size. The note with it: PR-UAS-bla HEK293T viability, CellTiter-Glo luminescence, 16 h; series mostly up to 92.4 µM; activity change, negative = cytotoxicity: at the top concentration. The essentials:
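Same-well multiplex: after 16 hr at 37C with compound and R5020 stimulation, HEK293T cells carrying a UAS-bla reporter received LiveBLAzer substrate (2 hr RT), then CellTiter-Glo (30 min RT) for luminescent viability.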
(In general: qHTS replaces the single test concentration by a dilution series.)
Regarding `OC1OCCOC1O` (stereo not drawn), the “activity change, negative = cytotoxicity” value is 3.17% (inactive). The figure for `CC(C)(CO)C(O)C(=O)NCCCO` (stereo not drawn) is 10.6% (inactive). Consider `CCC(C)C(C)=O` (stereo not drawn), for which the “activity change, negative = cytotoxicity” value was -17.7% (inactive). The figure for `Cc1ccccc1C(N)=O` is 23.2% (inactive); for `CCCc1ccc(O)cc1` it is 5.83% (inactive). The figure for `CCc1occc(=O)c1O` is -13.9% (inactive). For `CC1(C)CC(OC(=O)CCCCCCCCC(=O)OC2CC(C)(C)NC(C)(C)C2)CC(C)(C)N1`, the activity change, negative = cytotoxicity was -13.3% [at 18.9 µM] (inactive). Turning to `CC1CC(=O)CC(C)(C)C1` (stereo not drawn), the “activity change, negative = cytotoxicity” value was 0.692% (inactive). As for `CCCCOC(=O)C(C)O` (stereo not drawn), the “activity change, negative = cytotoxicity” value is 4.81% (inactive).

`CC1CCc2c(N3CCC(O)CC3)c(F)cc3c(=O)c(C(=O)O)cn1c23` (stereo not drawn): the “activity change, negative = cytotoxicity” value was 14.7% [at 42.5 µM] (inactive). The figure for `COP(=O)(O)OP(=O)(O)OC` is 6.91% (inactive).

Turning to `CCCC(=O)Nc1ccc(OCC(O)CNC(C)C)c(C(C)=O)c1` (stereo not drawn), the “activity change, negative = cytotoxicity” value is 11.6% [at 42.5 µM] (inactive). The figure for `CN(C)C(C)(C)CO` is 5.84% (inactive). `CC(C)Nc1ccccc1`: the “activity change, negative = cytotoxicity” value is 9.96% (inactive).

In the case of `C=CC/C=C/C`, the “activity change, negative = cytotoxicity” value was -17.5% (inactive). On to `COc1ccc2c(c1)c1c3n2CCN(C)C3=NCC1`, for which the “activity change, negative = cytotoxicity” value is 1.41% [at 42.5 µM] (inactive). The figure for `CN(C)CCOC(=O)C(c1ccccc1)C1(O)CCCC1` (stereo not drawn) is -8.82% [at 42.5 µM] (inactive); for `COC(=O)c1cc(Cl)cc(Cl)c1` it is -5.39% (inactive). The figure for `CC1(C)[C@H]2CC[C@](C)(C2)[C@H]1O` is 0.203% (inactive). The figure for `COCCc1ccccn1` is -3.66% [at 42.5 µM] (inactive); for `COC(=O)CCCCC(CCSS/C(CCO)=C(\C)N(C=O)Cc1cnc(C)nc1N)SC(C)=O` (stereo not drawn) it is -8.84% [at 42.5 µM] (inactive). Turning to `CC12CCC(C1)C(C)(C)C2O` (stereo not drawn), the “activity change, negative = cytotoxicity” value was -7.6% (inactive). Regarding `COc1cc(/C=C/C(N)=O)cc(OC)c1OC`, the “activity change, negative = cytotoxicity” value was 0.283% [at 42.5 µM] (inactive).

`CCOc1cccc(N)c1`: the “activity change, negative = cytotoxicity” value is -8.81% (inactive).

Consider `CCOC(=O)CC1(C)OCC(C)O1` (stereo not drawn), for which the “activity change, negative = cytotoxicity” value is 0.18% (inactive). Turning to `Cc1cc(C)c(C(=O)O)c(C)c1`, the “activity change, negative = cytotoxicity” value was 9.82% (inactive). The figure for `CCCSSCCC` is 0.36% (inactive); for `CC(=O)OC1CCCCC1C(C)(C)C` (stereo not drawn) it is 10% (inactive).
